KLK7 zymogen act = activates the human kallikrein-7 zymogen | P49862 | purified proKLK7, EDANS-DABCYL substrate fluorescence; 100% is mature enzyme control, 0% vehicle | activation, % at 7 µM | actives 0.9% (n = 370,000);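 active = activation above the mean of all tested compounds plus 3 SD, computed per campaign excluding outliers beyond control limits, cut at about 13% in these data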
ADAM17 inh = ADAM17 inhibition, QFRET primary screen; P78536; recombinant ADAM17, EDANS/DABCYL FRET peptide cleavage; inhibition, % at 6.95 µM; actives 0.83% (n = 370,000);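 active = inhibition above the mean of compounds lying between control limits plus 3 SD, set per campaign, cut at about 8.5% in these data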;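 note: 0% = DMSO-only wells as the low control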
Target sequence (P78536 215-824 limits assumed): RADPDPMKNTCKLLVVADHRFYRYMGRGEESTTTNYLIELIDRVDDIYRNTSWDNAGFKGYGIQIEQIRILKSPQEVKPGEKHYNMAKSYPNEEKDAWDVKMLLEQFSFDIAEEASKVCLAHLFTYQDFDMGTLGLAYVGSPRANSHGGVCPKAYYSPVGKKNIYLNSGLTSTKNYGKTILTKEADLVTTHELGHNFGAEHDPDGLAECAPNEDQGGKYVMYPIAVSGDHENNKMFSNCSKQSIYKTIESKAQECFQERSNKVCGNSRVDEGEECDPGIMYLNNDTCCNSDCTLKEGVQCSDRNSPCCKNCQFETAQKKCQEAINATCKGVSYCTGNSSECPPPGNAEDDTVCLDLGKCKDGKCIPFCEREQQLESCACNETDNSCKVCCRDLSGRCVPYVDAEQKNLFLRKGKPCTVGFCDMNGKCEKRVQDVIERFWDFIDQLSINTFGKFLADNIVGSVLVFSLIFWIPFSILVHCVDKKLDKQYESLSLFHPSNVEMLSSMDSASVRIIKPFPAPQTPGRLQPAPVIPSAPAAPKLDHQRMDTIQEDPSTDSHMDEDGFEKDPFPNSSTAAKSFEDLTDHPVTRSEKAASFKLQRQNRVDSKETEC
ADAM10 inh = inhibits human ADAM10; recombinant ADAM10, EDANS/DABCYL FRET peptide cleavage, 3 h; inhibition, % at 7 µM; AID 720582; actives 0.62% (n = 370,000); O14672;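 active = inhibition above a per-campaign cutoff equal to the mean of compounds falling between control-based bounds plus 3 SD, cut at about 20% in these data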;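 note: 0% = DMSO wells while the 100% control is not disclosed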
V-ATPase pH = regulators of yeast V-ATPase proton transport. S. cerevisiae, pHLuorin cytosolic pH fluorescence. response, % at 10 µM. actives 0.37% (n = 350,000). AID 504577; in the data active = response mostly above about 7.3%, no sharp cut-off; inactive = mostly below about 5.4%; note: actives read high
KLK7 act conf = confirmation of human kallikrein-7 zymogen activators. shares compounds with KLK7 zymogen act. purified proKLK7, EDANS-DABCYL substrate fluorescence; scaled: vehicle 0, mature enzyme 100. activation, % at 7 µM. actives 68% (n = 3,200);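 active = activation, as change over the incubation, above the mean of all tested compounds plus 3 SD, cut at about 13% in these data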
EDANS-DABCYL int = optically interferes with EDANS-DABCYL signal, flagging KLK7 hits. shares compounds with KLK7 zymogen act. EDANS-DABCYL substrate fluorescence interference, no enzyme, 4 h; solvent 0%, active enzyme control 100%. activation, % at 7 µM. actives 80% (n = 3,200). AID 686952;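 active = activation above the all-compound mean plus 3 SD, ignoring values outside control-based bounds, cut at about 4.8% in these data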;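 note: value is the 4 h activation minus the activation read at time zero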
Active calls of the source: *; i = inactive; / = not tested or not shown. Sampled rows, rich in hits. Any-hit rate of the full collection: about 2.3%.

SMILES	KLK7 zymogen act	ADAM17 inh	ADAM10 inh	V-ATPase pH	KLK7 act conf	EDANS-DABCYL int
O=C(COC(=O)Cc1ccccc1[N+](=O)[O-])NCc1ccc(F)cc1	-0.6	-0.7	2.1	-12.3	/	/
COC(=O)C1CN(Cc2cn(CCC3OCCO3)nn2)CCS(=O)(=O)N1Cc1ccc(F)cc1 (stereo unspecified)	-0.7	-5.5	-8.6	/	/	/
CCn1c2ccccc2c2cc(NC(=O)COC(=O)c3cc(F)ccc3F)ccc21	-0.6	0.8	2.7	/	/	/
CCCCCCC(=O)NC1CCCCN(C)C1=O (stereo unspecified)	0.4	-0.4	1.0	/	/	/
CN1CCN(Cc2c(O)c(Cl)cc3c(-c4ccccc4)cc(=O)oc23)CC1	16.8*	-34.9	-105.6	-3.2	13.8*	11.5*
COc1ccc(C(=O)Nc2cc(Cl)c(Br)cc2C(=O)O)cc1	/	-0.6	2.9	/	/	/
COC(=O)c1ccc(Oc2c(C)oc3c(CN4CCN(C)CC4)c(O)ccc3c2=O)cc1	65.1*	i	i	3.6	79.2*	73.2*
COC(=O)CC1=C(C(=O)OC)C(c2cc(OC)c(OC)cc2OC)C(C#N)=C(N)O1 (stereo unspecified)	3.1	-7.0	-16.7	-1.4	/	/
CCn1ncc(-c2ccnc3cc(C(=O)O)nn23)c1C	12.8*	-311.0	i	1.1	38.9*	44.5*
COc1ccc2c3c([nH]c2c1)[C@]1(NCC3)C(=O)N(C)c2ccc(Cl)cc21	0.4	-1.1	6.1	/	/	/
COc1cc(C(=O)Nc2cc(-c3cn4cccnc4n3)ccc2C)cc(OC)c1OC	47.3*	i	i	-4.4	-11.8	-19.7
O=C(Nc1ncccn1)c1ccc([N+](=O)[O-])o1	816.6*	-166.0	i	3.0	834.0*	834.5*
c1ccc2c(c1)CCN(Cc1nnnn1Cc1ccc3c(c1)OCO3)C2	0.2	-3.6	-2.9	2.5	/	/
COc1ccc(-c2cc(=Nc3c(C)n(C)n(-c4ccccc4)c3=O)c3ccccc3o2)cc1	39.6*	i	i	0.4	43.5*	53.4*
CCN(CC)CCN1C2=C(C(=O)CC(C)(C)C2)C(c2cccc(F)c2)C2=C1CC(C)(C)CC2=O	16.1*	-179.3	-463.4	2.5	-5.8	-3.3
Cc1c(C(=O)NCc2ccccc2)c(-c2ccccc2)nn1-c1ccccc1	0.3	1.3	4.3	-3.7	/	/
Nc1cc(C(=O)O)c(Oc2ccc(Cl)cc2Cl)cc1C(=O)O	25.5*	i	i	-1.2	57.4*	51.0*
COc1cccc(NC(=O)NNC(=O)CCc2ccc(O)c(O)c2)c1	19.1*	-19.7	-32.8	-1.5	13.3*	16.3*
CCn1c(=O)n(CC(=O)N2CCC(C)CC2)c(=O)c2ccccc21	-0.6	-1.8	-7.1	/	/	/
COc1ccc2c(c1OC)C(=O)OC2CC(=O)c1ccc(O)cc1 (stereo unspecified)	20.5*	0.3	-1.1	-0.3	7.2	6.3*
CCOC(=O)[C@]12CCCCC/C=C\1N(CCc1ccc(Cl)cc1)C(=O)[C@H]2CC(=O)NCCc1ccccc1OC	-0.2	4.9	14.5	/	/	/
CCOC(=O)c1cc2c(=O)n3ccccc3nc2n(CCOC)c1=NC(=O)c1ccncc1	23.9*	i	i	4.3	8.2	12.8*
Fc1ccc(CNC(=S)Nc2cccc(C(F)(F)F)c2)cc1	0.1	5.5	0.4	-1.5	/	/
COc1ccc(N2CCN(CCNS(=O)(=O)c3c(C(C)C)cc(C(C)C)cc3C(C)C)CC2)cc1	0.0	6.2	11.0	/	/	/
COc1ccc(-c2cc(C(F)(F)F)nc(SCC(N)=O)n2)cc1	15.1*	-318.7	i	1.9	5.5	6.6*
SMILES	KLK7 zymogen act	ADAM17 inh	ADAM10 inh	V-ATPase pH	KLK7 act conf	EDANS-DABCYL int
CNC(=O)OCc1cccc(COC(=O)NC)n1	-0.5	-2.5	-4.7	-0.8	/	/
COc1ccc(/C=C/C(=O)NC(=S)Nc2ccc(S(N)(=O)=O)cc2)cc1OC	19.3*	-11.2	-21.3	-2.0	12.8*	17.2*
CN1C(=O)C[C@@](C#N)(C(=O)NCc2ccc3c(c2)OCO3)[C@H]1c1ccccc1	-0.1	4.0	4.6	/	/	/
N=c1oc2ccc3ccccc3c2cc1-c1nnc2n1CCCCC2	62.7*	i	i	-2.5	71.6*	71.7*
COc1ccccc1NC(=O)c1ccc(S(=O)(=O)N(C)c2ccccc2)cc1	-0.2	2.4	1.0	1.9	/	/
COc1cc(-c2cc(=O)c3ccc(O)cc3o2)cc(OC)c1OC	14.9*	-41.6	-200.8	/	4.9	8.7*
Nc1cc(Nc2ccccc2)c2nonc2c1[N+](=O)[O-]	13.5*	6.0	5.3	-1.6	-1.5	-0.1
CC1(C)CC(=O)C=C(Nc2ccccc2NC(=O)c2cc(F)ccc2F)C1	0.1	-5.6	-9.4	/	/	/
COc1ccc(C(=O)N(C)[C@H]2C[C@H]3c4[nH]c5ccccc5c4CCN3C(=O)[C@H]2CO)cc1	43.7*	-230.0	i	5.0	50.7*	56.6*
COc1cccc(/C=C2\CC3(OC(=O)C4CCCC4)CCCN2C3)c1 (stereo unspecified)	0.8	-0.4	-8.2	/	/	/
O=S(=O)(Nc1ccc(-c2nc3cccnc3s2)cc1)c1ccccc1F	98.7*	i	i	-0.7	66.0*	72.7*
COCCCNC(=O)C[C@H]1C[C@@]2(C(=O)OC)C(=C[C@H](C(C)C)O[C@@H]2C2CC2)N(Cc2cccc3ccccc23)C1=O	-0.4	-1.4	-1.0	/	/	/
N=c1oc2cc(O)ccc2cc1C(=O)Nc1nc2ccccc2s1	55.2*	i	i	1.7	67.1*	72.9*
COC(=O)[C@]12CCCCC=C1N(Cc1ccc(OC)cc1)C(=O)[C@@H]2CC(=O)N1CCN(C(=O)c2ccco2)CC1	0.2	-4.0	-0.8	/	/	/
Cc1cccc(C)c1Nc1nnc(SCC(=O)c2ccc(Br)s2)s1	0.3	5.5	16.0	2.2	/	/
CCOc1ccc(S(=O)(=O)NCc2ccco2)c2ccccc12	-0.9	4.7	-4.4	-4.0	/	/
COc1ccc(NC(=O)COc2ccc(/C=N/NC(=O)c3cccnc3)cc2OC)cc1	19.9*	-3.7	1.6	-1.3	-271.9	-182.5
CCOC(=O)c1cc2c(=O)n3ccccc3nc2n(CCCOC)c1=NC(=O)C(C)(C)C	22.0*	i	i	-6.0	15.5*	14.9*
Cc1cc(C)c2c(n1)nn1c(NCCCN(C)C)cc(C)nc21	71.6*	i	i	2.1	46.2*	48.1*
CCCC1CCC2(CC1)CCC2OC(=O)Nc1ccc2c(c1)OCO2 (stereo unspecified)	/	1.2	2.1	/	/	/
N#Cc1cccc(-c2ccccc2C(=O)NC2CCCCN(Cc3ccc(Cl)cc3)C2=O)c1 (stereo unspecified)	0.0	-0.8	-0.7	/	/	/
COc1cc(/C=C/C(=O)O)cc(OC)c1O	20.8*	-6.1	-24.9	-1.5	70.0*	79.2*
CCN(CC)CCC(=O)c1ccc(F)cc1	0.1	1.7	-3.0	-1.9	/	/
CCOC(=O)C(=O)Cc1nc(OCc2ccccc2)cc(OCc2ccccc2)n1	0.4	-3.4	-3.2	-0.8	/	/

Bioassay records (PubChem BioAssay)
